Measurements as given in PubChem BioAssay (Tox21).
Records with an inconclusive call do not appear. Activity calls are given as the source filed them. Unless noted, calls follow the shape of the dose curve; as a rule, active = well fitted curve in the direction sought with a large enough effect in the repeat runs; inconclusive = weak or mixed curves; inactive = no such curve, though single readings can be large; an effect the other way counts as inactive or inconclusive.

Key:
[1] = target: Thyrotropin receptor (Homo sapiens) (UniProt P16473); experiment: qHTS assay to identify small molecule antagonists of the thyroid stimulating hormone receptor (TSHR) signaling pathway (AID 1259385; calls by dose curve; also: nearly all actives have a fitted effect of over 20% in size; also: potency is read from the fitted curve at half-maximal effect)
Sequence of Thyrotropin receptor (Homo sapiens) (P16473 whole entry, looked up): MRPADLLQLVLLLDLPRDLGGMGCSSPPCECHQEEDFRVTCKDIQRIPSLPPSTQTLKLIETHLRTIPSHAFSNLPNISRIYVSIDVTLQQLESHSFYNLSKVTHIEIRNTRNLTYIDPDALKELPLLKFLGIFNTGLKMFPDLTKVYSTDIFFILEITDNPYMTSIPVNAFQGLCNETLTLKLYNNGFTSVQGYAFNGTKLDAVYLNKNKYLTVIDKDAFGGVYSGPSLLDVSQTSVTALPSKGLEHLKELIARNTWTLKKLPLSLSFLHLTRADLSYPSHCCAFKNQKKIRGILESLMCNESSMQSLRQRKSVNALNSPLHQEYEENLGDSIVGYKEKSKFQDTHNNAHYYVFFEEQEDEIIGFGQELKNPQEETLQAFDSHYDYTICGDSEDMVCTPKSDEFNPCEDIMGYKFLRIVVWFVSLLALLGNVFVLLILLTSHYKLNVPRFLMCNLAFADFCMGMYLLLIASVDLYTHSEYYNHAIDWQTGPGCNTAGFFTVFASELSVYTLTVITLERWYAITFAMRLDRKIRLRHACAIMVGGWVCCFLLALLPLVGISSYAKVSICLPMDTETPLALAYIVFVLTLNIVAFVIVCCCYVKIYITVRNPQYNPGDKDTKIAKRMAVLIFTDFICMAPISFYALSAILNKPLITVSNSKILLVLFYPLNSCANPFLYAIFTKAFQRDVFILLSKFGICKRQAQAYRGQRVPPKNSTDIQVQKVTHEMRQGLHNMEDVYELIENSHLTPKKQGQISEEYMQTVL
Summary of the method: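 TSHR-HEK293 cells (800/well) plated 18 h, then compounds with Ro20-1724 and TSH at 1.5 ng/mL final, 30 min at room temperature. cAMP quantified by HTRF (cAMP-d2/anti-cAMP-cryptate, 1 h); 15 concentrations in triplicate.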

[2] = qHTS assay to identify small molecule agonists of the estrogen receptor alpha (ER-alpha) signaling pathway in the presence of an antagonist - cell viability counter screen (AID 1259386);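 also: series mostly up to about 92 µM; cells exposed to compounds for 22 h at 37 °C before the viability read; nearly all actives have a fitted effect of over 30% in size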
Summary of the method: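 Steps: 5-day stripped-FBS culture; seed and incubate 24hr; add ICI-182,780 (10.0nM final); pin 15-point compound titration; incubate 22hr at 37C; add CellTiter-Fluor at 21hr; read fluorescence.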

[3] = target: Progesterone receptor (Homo sapiens) (UniProt P06401); experiment: qHTS assay to identify small molecule agonists of the progesterone receptor (PR) signaling pathway (AID 1346784; calls by dose curve; also: nearly all actives have a fitted effect of over 30% in size; also: potency is read from the fitted curve at half-maximal effect)
Sequence of Progesterone receptor (Homo sapiens) (P06401 whole entry, looked up): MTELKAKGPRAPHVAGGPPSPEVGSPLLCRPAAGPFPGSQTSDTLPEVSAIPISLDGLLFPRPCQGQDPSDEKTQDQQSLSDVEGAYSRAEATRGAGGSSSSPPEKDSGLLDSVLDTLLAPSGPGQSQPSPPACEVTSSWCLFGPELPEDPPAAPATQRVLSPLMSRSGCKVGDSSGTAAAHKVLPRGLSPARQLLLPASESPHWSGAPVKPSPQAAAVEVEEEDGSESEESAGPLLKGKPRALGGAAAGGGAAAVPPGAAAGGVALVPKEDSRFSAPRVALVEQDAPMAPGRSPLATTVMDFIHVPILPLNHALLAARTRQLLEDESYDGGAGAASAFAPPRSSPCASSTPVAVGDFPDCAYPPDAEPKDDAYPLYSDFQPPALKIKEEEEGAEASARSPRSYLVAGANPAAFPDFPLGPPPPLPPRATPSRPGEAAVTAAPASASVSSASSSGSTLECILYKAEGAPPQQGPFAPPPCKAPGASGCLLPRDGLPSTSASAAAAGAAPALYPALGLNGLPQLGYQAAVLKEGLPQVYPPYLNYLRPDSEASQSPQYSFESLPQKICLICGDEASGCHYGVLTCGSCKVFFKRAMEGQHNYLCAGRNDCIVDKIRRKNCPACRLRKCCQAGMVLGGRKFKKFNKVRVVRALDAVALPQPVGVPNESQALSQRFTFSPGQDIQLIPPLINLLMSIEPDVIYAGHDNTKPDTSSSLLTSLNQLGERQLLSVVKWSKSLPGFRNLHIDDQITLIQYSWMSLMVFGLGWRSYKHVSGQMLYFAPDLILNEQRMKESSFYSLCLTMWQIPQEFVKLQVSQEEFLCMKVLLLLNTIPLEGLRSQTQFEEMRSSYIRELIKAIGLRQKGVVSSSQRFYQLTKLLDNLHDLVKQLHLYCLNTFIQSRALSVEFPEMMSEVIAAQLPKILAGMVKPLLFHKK
Summary of the method: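 Compounds were tested for PR agonism in HEK 293T cells bearing a beta-lactamase gene under UAS control. Treatment lasted 16 hr at 37C; signal came from fluorescence of a FRET substrate.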

[4] = target: Progesterone receptor (Homo sapiens) (UniProt P06401); experiment: qHTS assay to identify small molecule antagonists of the progesterone receptor (PR) signaling pathway (AID 1346795; active = well fitted inhibition curve with a large enough effect in the signal ratio in the repeat runs, not every such curve was filed as active; the % refers to the signal ratio)
Summary of the method: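 In HEK293T cells bearing the PR-UAS-bla reporter, compound effects on promegestone-driven (1 nM) beta-lactamase expression are assessed after 16 hr using a fluorescent FRET substrate incubated 2 hr at room temperature.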

[5] = qHTS assay to identify small molecule agonists of the progesterone receptor (PR) signaling pathway - cell viability counter screen (AID 1346799; calls by dose curve; also: nearly all actives have a fitted effect of over 45% in size)
Summary of the method: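 Here, 3,000 PR-UAS-bla HEK293T cells per well were treated with compounds for 16 hr after a 6 hr preincubation at 37C and 5% CO2; cell viability is the CellTiter-Glo luminescence signal.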

[6] = qHTS assay to identify small molecule antagonists of the TGF-beta/Smad signaling pathway - cell viability counter screen (AID 1346824); also: nearly all actives have a fitted effect of over 50% in size
Summary of the method: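 SBE-bla HEK 293T cells, incubated overnight, then compound plus 0.25 ng/mL TGF-beta1 (stock added) for 5 hr at 37 C. Viability was read in the same wells by CellTiter-Glo luminescence after 30 min at room temperature.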

[7] = qHTS assay to identify small molecule agonists of the TGF-beta/Smad signaling pathway - cell viability counter screen (AID 1346829); also: top concentration of the series differs between compounds; nearly all actives have a fitted effect of over 45% in size
Summary of the method: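 Here the cytotoxicity of library compounds is measured in SBE-bla HEK 293T cells treated for 5 hr, using CellTiter-Glo added to wells already read for the beta-lactamase reporter.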

[8] = qHTS assay to identify small molecule agonists of the TGF-beta/Smad signaling pathway (AID 1346859; active = well fitted activation curve with a large enough effect in the signal ratio in the repeat runs, not every such curve was filed as active; the % refers to the signal ratio; also: series mostly up to about 77 µM)
Summary of the method: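 Each well held 4,000 SBE-bla HEK 293T cells incubated overnight before compound addition; 5 hr later the cleavable FRET substrate went on for 2 hr at room temperature, and fluorescence was read at two emissions.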

[9] = Human pregnane X receptor (PXR) small molecule agonists, qHTS cell viability counter screen (AID 1346977); also: nearly all actives have a fitted effect of over 50% in size; also: potency is read from the fitted curve at half-maximal effect
Summary of the method: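 Tox21 qHTS format; PXR-Luc HepG2, 2,000/well, charcoal-stripped FBS 5%. Cpd exposure 24hr. Read: CellTiter-Fluor fluorescence, multiplexed with luciferase.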

[10] = Caspase-3/7 induction in HepG2 cells by small molecules, qHTS assay (AID 1346978); also: nearly all actives have a fitted effect of over 15% in size
Summary of the method: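 Wild-type HepG2 cells, 2,000/well, settled 5 hr at 37 C and 5% CO2, then compound-treated for 17 hr; caspase-3/7 activity read by luminescent Caspase-Glo 3/7 after 30 min at room temperature.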

[11] = Caspase-3/7 induction in CHO-K1 cells by small molecules, qHTS cell viability counter screen (AID 1346979); also: nearly all actives have a fitted effect of over 35% in size; also: potency is read from the fitted curve at half-maximal effect
Summary of the method: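 CellTiter-Fluor viability check, qHTS format: wild-type CHO-K1, 16hr compound treatment, 1hr reagent incubation, fluorescence read.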

[12] = Caspase-3/7 induction in CHO-K1 cells by small molecules, qHTS assay (AID 1346980); also: nearly all actives have a fitted effect of over 15% in size
Summary of the method: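 Wild-type CHO-K1 cells exposed to compounds for 17hr at 37 C, 5% CO2. Caspase-3/7 activity then measured by Caspase-Glo 3/7 luminescence after 30min at room temperature.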

[13] = Caspase-3/7 induction in HepG2 cells by small molecules, qHTS cell viability counter screen (AID 1346981); also: series mostly up to about 92 µM; nearly all actives have a fitted effect of over 30% in size
Summary of the method: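 The parent HepG2 line is plated at 2,000 cells per well and rested 5 hr before compound pinning from DMSO stocks. Following a 16-hr treatment at 37 C, a fluorogenic live-cell substrate (CellTiter-Fluor) reports viability after 1 hr.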

[14] = target: Nuclear receptor subfamily 1 group I member 2 (Homo sapiens) (UniProt O75469); experiment: Human pregnane X receptor (PXR) small molecule agonists, qHTS assay (AID 1346982); also: nearly all actives have a fitted effect of over 35% in size; also: potency is read from the fitted curve at half-maximal effect
Sequence of Nuclear receptor subfamily 1 group I member 2 (Homo sapiens) (O75469 whole entry, looked up): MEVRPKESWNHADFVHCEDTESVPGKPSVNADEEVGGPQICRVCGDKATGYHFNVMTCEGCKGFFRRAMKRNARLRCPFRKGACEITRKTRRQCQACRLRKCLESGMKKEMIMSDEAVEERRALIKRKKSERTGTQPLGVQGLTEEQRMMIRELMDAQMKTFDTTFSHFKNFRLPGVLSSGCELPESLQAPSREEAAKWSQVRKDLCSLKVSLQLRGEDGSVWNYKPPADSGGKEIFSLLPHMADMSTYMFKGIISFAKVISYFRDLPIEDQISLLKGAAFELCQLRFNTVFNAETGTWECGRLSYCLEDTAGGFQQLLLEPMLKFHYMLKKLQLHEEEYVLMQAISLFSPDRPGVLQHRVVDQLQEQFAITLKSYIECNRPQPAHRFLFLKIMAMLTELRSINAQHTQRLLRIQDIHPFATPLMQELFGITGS
Summary of the method: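 After plating in 5% charcoal-stripped FBS and a 5 hr rest, PXR-Luc HepG2 cells received compounds in DMSO. Following 24 hr at 37 C, ONE-Glo was added and light output read.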

[15] = target: Nuclear receptor subfamily 1 group I member 2 (Rattus norvegicus) (UniProt Q9R1A7); experiment: Rat pregnane X receptor (rPXR) activation by small molecules, qHTS assay (AID 1346983); conditions: rPXR luciferase reporter cells, One-Glo luminescence, 24 h; max activation: stronger effect = higher value; also: nearly all actives have a fitted effect of over 20% in size
Sequence of Nuclear receptor subfamily 1 group I member 2 (Rattus norvegicus) (Q9R1A7 whole entry, looked up): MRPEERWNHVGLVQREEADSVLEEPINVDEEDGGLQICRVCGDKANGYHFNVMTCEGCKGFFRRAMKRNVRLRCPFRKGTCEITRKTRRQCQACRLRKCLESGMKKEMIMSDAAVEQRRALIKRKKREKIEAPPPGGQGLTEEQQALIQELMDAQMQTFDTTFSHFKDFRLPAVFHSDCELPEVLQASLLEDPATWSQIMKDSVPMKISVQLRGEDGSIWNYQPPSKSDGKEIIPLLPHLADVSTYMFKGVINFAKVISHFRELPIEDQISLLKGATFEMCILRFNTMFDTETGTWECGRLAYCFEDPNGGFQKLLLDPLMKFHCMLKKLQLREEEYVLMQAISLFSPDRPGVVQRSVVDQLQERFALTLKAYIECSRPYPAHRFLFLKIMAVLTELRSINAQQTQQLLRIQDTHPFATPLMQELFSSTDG
Summary of the method: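 Cell-based rPXR activation assay: rPXR cells, 2,000 per well, rested 5hr at 37 C, then exposed to compounds in DMSO for 24 hr at 37 C. Luciferase activity read by One-Glo luminescence after 30 min at room temperature.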

[16] = target: Nuclear receptor subfamily 1 group I member 2 (Homo sapiens) (UniProt O75469); experiment: CYP3A4 induction through human pregnane X receptor (PXR) by small molecules, qHTS assay (AID 1346984); also: nearly all actives have a fitted effect of over 40% in size
Summary of the method: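 Human PXR activation is tracked via CYP3A4 promoter-luciferase in DPX-2 (HepG2) cells. Compounds treat cells for 24hr at 37C, and luminescence is read after One-Glo.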

[17] = target: Nuclear receptor subfamily 1 group I member 2 (Homo sapiens) (UniProt O75469); experiment: Human pregnane X receptor (PXR) activation by small molecules, qHTS assay (AID 1346985); also: nearly all actives have a fitted effect of over 40% in size
Summary of the method: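 DPX-2 cells (HepG2 co-transfected with a PXR response element and a CYP3A4-promoter luciferase construct) were seeded at 2,000 per well, rested 5 hr at 37C, then exposed to DMSO-dissolved compounds for 24 hr. Activation was read as luciferase luminescence.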

[18] = qHTS assay to identify small molecule antagonists of the progesterone receptor (PR) signaling pathway - cell viability counter screen (AID 1346798); also: nearly all actives have a fitted effect of over 50% in size; also: potency is read from the fitted curve at half-maximal effect; as to activity change, negative = cytotoxicity: series mostly up to about 92 µM
Summary of the method: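 Following a 4 hr attachment, PR-UAS-bla HEK293T cells in charcoal-stripped FBS medium were exposed to compounds with R5020 for 16 hr; CellTiter-Glo was added and luminescence read after 30 min at room temperature.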

[19] = target: Thyrotropin-releasing hormone receptor (Homo sapiens) (UniProt P34981); experiment: qHTS assay to identify small molecule antagonists of the thyrotropin-releasing hormone receptor (TRHR) signaling pathway (AID 1346877; active = well fitted inhibition curve with a large enough effect in the repeat runs, not every such curve was filed as active; also: series mostly up to about 51 µM)
Sequence of Thyrotropin-releasing hormone receptor (Homo sapiens) (P34981 whole entry, looked up): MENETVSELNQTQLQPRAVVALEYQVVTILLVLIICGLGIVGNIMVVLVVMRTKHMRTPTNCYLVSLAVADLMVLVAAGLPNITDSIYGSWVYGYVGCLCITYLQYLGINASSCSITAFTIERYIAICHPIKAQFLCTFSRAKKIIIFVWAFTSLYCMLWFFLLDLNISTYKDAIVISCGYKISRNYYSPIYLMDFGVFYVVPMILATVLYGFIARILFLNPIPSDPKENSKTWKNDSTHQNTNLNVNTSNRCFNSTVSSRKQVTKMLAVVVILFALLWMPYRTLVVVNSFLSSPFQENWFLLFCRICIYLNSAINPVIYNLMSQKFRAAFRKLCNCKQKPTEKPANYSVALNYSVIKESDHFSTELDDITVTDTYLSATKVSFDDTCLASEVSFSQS
Summary of the method: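 Human TRHR in HEK293 cells; inhibition of the intracellular calcium rise triggered by 1 nM TRH was followed by fluorescence over 3 min. Compounds were run at 15 concentrations, three replicates each.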

[20] = target: Thyrotropin-releasing hormone receptor (Homo sapiens) (UniProt P34981); experiment: qHTS assay to identify small molecule agonists of the thyrotropin-releasing hormone receptor (TRHR) signaling pathway (AID 1346891; calls by dose curve; also: series mostly up to about 58 µM)
Summary of the method: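 Screening of agonists relied on calcium signalling in HEK293 cells expressing human TRHR: dye loading 2 h at 37 °C preceded compound addition and a 3-min fluorescence time course.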
% is scaled to controls: 0 for no effect and ±100 for the full control effect.

NCCC(O)(P(=O)(O)O)P(=O)(O)O
inactive: Potency [1] | Potency [2] | Potency [3] | Potency [4] | Potency [5] | outcome [6] | outcome [7] | outcome [8] | Potency [9] | Potency [10] | Potency [11] | outcome [12] | Potency [13] | Potency [14] | max activation [15] -0.383% | Potency [16] | Potency [17]

O=C1C=CC(=O)O1
inactive: Potency [1] | Potency [2] | Potency [3] | Potency [18] | Potency [5] | outcome [6] | outcome [7] | outcome [8] | outcome [19] | Potency [20] | Potency [9] | Potency [10] | Potency [11] | outcome [12] | Potency [13] | Potency [14]

O=C(C(Cl)Cl)N1CCOC12CCCCC2
active: Potency [9] 61.1 µM | Potency [11] 61.1 µM | Potency [14] 34.4 µM
inactive: Potency [1] | Potency [2] | Potency [3] | Potency [18] | Potency [5] | outcome [6] | outcome [7] | outcome [8] | outcome [19] | Potency [20] | Potency [10] | outcome [12]

CCOC(=O)c1cc(=O)c2c(OCC(COc3cccc4oc(C(=O)OCC)cc(=O)c34)OC(=O)[C@@H](N)CCCCN)cccc2o1
inactive: Potency [1] | Potency [2] | Potency [3] | Potency [4] | Potency [5] | outcome [6] | outcome [7] | Potency [9] | Potency [10] | Potency [11] | outcome [12] | Potency [13] | Potency [14]

CC(C)CCCCCCc1ccc(OCCOCCO)cc1
active: Potency [14] 97.2 µM
inactive: Potency [1] | Potency [2] | Potency [3] | Potency [4] | Potency [5] | outcome [6] | outcome [7] | Potency [9] | Potency [10] | Potency [11] | outcome [12] | Potency [13]

CCCC1CCC(=O)O1 (stereo not given)
inactive: Potency [1] | Potency [2] | Potency [3] | Potency [18] | Potency [5] | outcome [6] | outcome [7] | outcome [8] | outcome [19] | Potency [20] | Potency [9] | Potency [10] | Potency [11] | outcome [12] | Potency [13] | Potency [14]

CC(=O)OC(C)OC(C)=O
active: Potency [3] 50 µM
inactive: Potency [1] | Potency [2] | Potency [4] | Potency [5] | outcome [6] | outcome [7] | outcome [8] | Potency [20] | Potency [9] | Potency [11] | outcome [12] | Potency [13] | Potency [14]

C=CCCC=C
inactive: Potency [1] | Potency [2] | Potency [18] | Potency [5] | outcome [6] | outcome [7] | outcome [8] | outcome [19] | Potency [20] | Potency [9] | Potency [10] | Potency [11] | outcome [12] | Potency [13] | Potency [14]
active: Potency [3] 19.9 µM

CCC/C=C/CO
inactive: Potency [1] | Potency [2] | Potency [3] | Potency [4] | outcome [6] | outcome [7] | outcome [8] | outcome [19] | Potency [20] | Potency [9] | Potency [10] | Potency [11] | outcome [12] | Potency [14]

Cc1nc(-c2ccccn2)ncc1C(=O)Nn1cc(C)c2cc(F)ccc21
active: Potency [18] 30.6 µM | Potency [14] 4.86 µM
inactive: Potency [1] | Potency [2] | Potency [3] | outcome [6] | outcome [7] | outcome [8] | outcome [19] | Potency [20] | Potency [9] | Potency [10] | Potency [13]

Cc1c(-c2ccccc2)oc2c(C(=O)OCCN3CCCCC3)cccc2c1=O
active: Potency [1] 23.7 µM
inactive: Potency [2] | Potency [3] | Potency [18] | Potency [5] | outcome [6] | outcome [19] | Potency [20] | Potency [9] | Potency [10] | Potency [11] | outcome [12] | Potency [13] | Potency [14] | max activation [15] -3.87% | Potency [16] | Potency [17]

CCCCCCCCCCCCCCCCOP(=O)([O-])OCC[N+](C)(C)C
inactive: Potency [1] | Potency [2] | Potency [3] | Potency [4] | outcome [6] | outcome [7] | outcome [8] | Potency [9] | Potency [10] | Potency [11] | outcome [12] | Potency [13] | Potency [14] | max activation [15] 0.239% | Potency [16] | Potency [17]

N#CSCC(=O)O
inactive: Potency [1] | Potency [2] | Potency [3] | Potency [4] | Potency [5] | outcome [6] | outcome [7] | outcome [8] | Potency [10] | Potency [11] | outcome [12] | Potency [13] | Potency [14]

CC(C)C[C@H](NC(=O)OCC1c2ccccc2-c2ccccc21)C(=O)O
inactive: Potency [1] | Potency [2] | Potency [3] | Potency [18] | Potency [5] | outcome [6] | outcome [7] | Potency [10] | Potency [11] | outcome [12] | Potency [13]

Clc1cccc(-c2cc(Cl)cc(Cl)c2)c1
inactive: Potency [2] | Potency [3] | Potency [18] | outcome [6] | outcome [7] | outcome [8] | outcome [19] | Potency [20] | Potency [9] | Potency [11] | outcome [12] | Potency [13]
active: Potency [1] 52.5 µM | Potency [14] 59 µM

NC(Cc1ccc(F)cc1)C(=O)O (stereo not given)
inactive: activity change, negative = inhibition [1] -1.13% [at 8.39 µM] | activity change, negative = cytotoxicity [2] 2.6% [at 8.39 µM] | activation [3] 0.365% [at 8.39 µM] | activity change, negative = cytotoxicity [18] -3.28% [at 8.39 µM] | activity change, negative = cytotoxicity [5] 1.93% [at 8.39 µM] | viability change, negative = cytotoxic [6] 18.5% [at 6.97 µM] | activity change, negative = cytotoxicity [7] 4.18% [at 6.97 µM] | activation [8] -0.692% [at 6.97 µM] | activation [20] 0.148% [at 5.23 µM] | caspase activation [10] 0.163% [at 8.39 µM] | caspase-3/7 activation [12] 2.35% [at 8.39 µM] | activity change, negative = cytotoxicity [13] -1.98% [at 8.39 µM]
